In the library only some 3.2% were active in any assay of this set; here they are far more common.
MsrA inh: bovine MsrA inhibition; 0.75% of 360,000 active; purified bovine MsrA, absorbance read-out; inhibition, % at 15.5 µM; in the data active = inhibition above about 4.5%
DSG3 Ab inh: blocks pemphigus antibody binding to human desmoglein-3; 0.48% of 310,000 active; DSG3-coupled beads, scFv-anti-DSG3-GFP binding, flow cytometry; hits give low values; binding (percent of control), % at 10 µM;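 active = binding more than 3 SD below its plate's average and above zero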;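 also: hits lower antibody fragment binding to DSG3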
Target sequence (P32926 whole entry, looked up, the tested form may be a part): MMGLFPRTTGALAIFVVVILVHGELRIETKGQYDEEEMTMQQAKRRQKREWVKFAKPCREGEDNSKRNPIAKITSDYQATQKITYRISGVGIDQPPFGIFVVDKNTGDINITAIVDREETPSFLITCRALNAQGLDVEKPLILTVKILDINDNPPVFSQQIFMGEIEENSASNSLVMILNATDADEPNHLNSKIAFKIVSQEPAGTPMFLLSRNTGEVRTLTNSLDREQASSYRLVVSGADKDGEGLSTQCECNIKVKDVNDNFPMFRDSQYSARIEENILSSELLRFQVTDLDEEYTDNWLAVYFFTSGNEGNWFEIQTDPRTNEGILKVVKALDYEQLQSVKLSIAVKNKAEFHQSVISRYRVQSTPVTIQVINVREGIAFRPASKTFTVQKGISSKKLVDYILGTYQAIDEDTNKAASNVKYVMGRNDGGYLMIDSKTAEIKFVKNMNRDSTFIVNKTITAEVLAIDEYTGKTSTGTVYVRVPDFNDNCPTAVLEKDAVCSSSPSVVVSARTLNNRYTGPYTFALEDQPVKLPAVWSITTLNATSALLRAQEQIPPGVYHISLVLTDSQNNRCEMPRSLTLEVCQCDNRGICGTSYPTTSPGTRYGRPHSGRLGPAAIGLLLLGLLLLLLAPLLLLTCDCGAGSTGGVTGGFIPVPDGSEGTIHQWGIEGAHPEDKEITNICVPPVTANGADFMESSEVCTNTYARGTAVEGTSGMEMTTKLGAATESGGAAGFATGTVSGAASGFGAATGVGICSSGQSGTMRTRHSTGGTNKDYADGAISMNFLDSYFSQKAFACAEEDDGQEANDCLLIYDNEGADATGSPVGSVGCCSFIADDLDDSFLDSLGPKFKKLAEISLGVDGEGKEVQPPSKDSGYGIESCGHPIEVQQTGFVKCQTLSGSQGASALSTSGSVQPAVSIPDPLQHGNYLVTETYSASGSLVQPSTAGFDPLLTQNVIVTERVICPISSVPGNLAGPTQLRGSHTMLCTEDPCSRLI
rCAG RNA binder: binds r(CAG) RNA repeats; r(CAG) RNA repeat, TO-PRO-1 dye displacement fluorescence; 1.3% of 370,000 active; AID 651821; inhibition, % at 3 µM;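 active = inhibition above the plate cutoff, the mean of all test compounds on that plate plus 3 SD, cut at about 35% in these data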;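 also: higher means more dye released from RNA so lower well fluorescence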
NadD inh: inhibitors of Staphylococcus aureus NadD; purified NadD enzyme, colorimetric absorbance read-out; inhibition, % at 20 µM; 0.78% of 360,000 active; AID 602399; in the data active = inhibition above about 26%
MsrA act: activators of bovine methionine sulfoxide reductase A; activation, % at 10.6 µM; 0.3% of 360,000 active; purified bovine MsrA, absorbance read-out; AID 602163; in the data active = activation above about 7.5%
DAGLB inhibitor: diacylglycerol lipase beta (human) inhibition. 0.059% of 340,000 active. Q8NCG7. inhibition, % at 5.17 µM. HEK293T DAGLB membrane lysate, EnzChek fluorogenic substrate. AID 504411; in the data active = inhibition above about 34%
DAGLB confirm: DAGLB (human) inhibition, confirmation screen. shares compounds with DAGLB inhibitor. HEK293T DAGLB membrane lysate, EnzChek fluorogenic substrate. inhibition, % at 5.17 µM. 73% of 190 active. AID 504445;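 active = mean inhibition over triplicate wells above a set limit taken from the primary lipase screen, cut at about 34% in these data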
MsrA activ conf: confirmation of bovine methionine sulfoxide reductase A activators; shares compounds with MsrA act; purified bovine MsrA, absorbance read-out; activation, % at 10.6 µM; 12% of 1,000 active; in the data active = activation above about 4%;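 also: enzyme coupled to thioredoxin and thioredoxin reductase with NADPH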
NadD conf: NadD (S. aureus) inhibition, single concentration confirmation; shares compounds with NadD inh; purified S. aureus NadD, colorimetric enzyme assay; inhibition, % at 20 µM; 13% of 2,000 active; AID 624309; in the data active = inhibition mostly above about 42%, no sharp cut-off; inactive = mostly below about 42%
rCAG binder conf: r(CAG) RNA repeat binding, confirmation; shares compounds with rCAG RNA binder; TO-PRO-1 dye displacement fluorescence; inhibition, % at 3 µM; 70% of 4,300 active; AID 652065;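 active = inhibition above a per-plate cutoff, the mean inhibition of sample wells plus 3 SD, cut at about 35% in these data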;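 also: loss of TO-PRO-1 fluorescence as compound displaces dye from 1x1 AA loop RNA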
DNA CAG counter: DNA CAG dye complex inhibition counter-screen; shares compounds with rCAG RNA binder; d(CAG) DNA oligo TO-PRO-1 dye displacement, fluorescence; inhibition, % at 3 µM; 94% of 4,300 active;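 active = inhibition above its plate's cutoff, the mean test-well inhibition plus 3 SD, cut at about 4.8% in these data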;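 also: hits displace the dye from DNA and so lower well fluorescence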
Of the large screens only hits and unclear results are named; the others gave an inactive call (follow-up assays come after a bar, where shown).

COc1cccc(C(=O)NCCN2CCC3(CC2)C(=O)NCN3c2ccccc2)c1	none (no result: DSG3 Ab inh, NadD inh, MsrA act, DAGLB inhibitor)
CCCCNC(=S)N1CCn2cccc2C1c1cccnc1 (stereo unspecified)	none
COC(=O)C1=C(c2ccc(F)cc2OCc2ccccc2)C[C@@H]2CC[C@H]1N2C(=O)NCc1ccccc1	none
CN1CCc2cc3c(c4c2C1Cc1ccccc1-4)OCO3 (stereo unspecified)	MsrA act 48
Clc1ccc(OCC#CCN2CCCC2)cc1	none
NP(=O)(OCCCc1ccccc1)Oc1ccc(Cl)cc1 (stereo unspecified)	DAGLB inhibitor 35 | DAGLB confirm 35
O=C(O)c1ccc2c(c1)C1C(Cl)C(Sc3ccccc3[N+](=O)[O-])CC1C(c1cccc([N+](=O)[O-])c1)N2 (stereo unspecified)	NadD inh 33 (no result: MsrA inh, rCAG RNA binder)
O=C1NCN(c2ccccc2)C12CCN(C(c1ccnc3ccccc13)c1nnnn1Cc1ccccc1)CC2 (stereo unspecified)	none (no result: DSG3 Ab inh, DAGLB inhibitor)
CCC(C)C(=O)N[C@@H](c1ccccc1)[C@@H](O)C(=O)O[C@H]1C[C@@]2(O)[C@@H](OC(=O)c3ccccc3)C3[C@](C)(C(=O)[C@H](OC(C)=O)C(=C1C)C2(C)C)[C@@H](O)C[C@H]1OC[C@@]31OC(C)=O (stereo partly specified)	none
O=c1[nH]c2ccccc2n1C1CCN(C(c2ccccc2OC(F)(F)F)c2nnnn2-c2ccc3c(c2)OCCO3)CC1 (stereo unspecified)	NadD inh 29 (no result: DSG3 Ab inh, DAGLB inhibitor) | NadD conf inactive
CCCCCn1c(=O)c(C(=O)Nc2ccccc2)c(O)c2ccccc21	none
CC(Cc1ccccc1)NCCC(=O)NC(C)Cc1ccccc1 (stereo unspecified)	none
CCN(CC)C(=O)c1ccc2c(c1)C1C(Cl)C(Sc3ccccc3[N+](=O)[O-])CC1C(C(=O)O)N2 (stereo unspecified)	none (no result: MsrA inh, rCAG RNA binder)
O=C1NCN(c2ccccc2)C12CCN(C(c1cccc3ccccc13)c1nnnn1-c1ccc3c(c1)OCCO3)CC2 (stereo unspecified)	NadD inh 31 (no result: DSG3 Ab inh, DAGLB inhibitor) | NadD conf inactive
OCC[n+]1c2ccccc2nc2ccc(N3CCOCC3)cc21	MsrA inh 5.8, MsrA act 21 (no result: DAGLB inhibitor) | MsrA activ conf 10
Cc1cc(O)c2c(c1)C(=O)[C@@]13C(=C2O)C(=O)[C@H]2C(O)[C@@H]1[C@H]1C(O)[C@@H]3C(=O)C3=C(O)c4c(O)cc(C)cc4C(=O)[C@@]312 (stereo partly specified)	none (no result: MsrA inh, DSG3 Ab inh, NadD inh, MsrA act, DAGLB inhibitor)
CC(C)C(=O)Nc1ccc(N2CCN(C)CC2)c(F)c1	none
CCCCCCn1c(=O)c(C(=O)Nc2c(C)n(C)n(-c3ccccc3)c2=O)c(O)c2ccccc21	NadD inh 32 | NadD conf inactive
Nc1c(C(=O)OCc2ccccc2)c2nc3ccccc3nc2n1Cc1cccs1	NadD inh 30 (no result: DSG3 Ab inh) | NadD conf inactive
COc1ccc(/C=C2/C(=O)NC(=O)N(c3ccc(C)c(C)c3)C2=O)cc1CN1C(=O)c2ccccc2C1=O	NadD inh 29
O=c1[nH]sc2cc(F)ccc12	DSG3 Ab inh 4.9, MsrA act 12 | MsrA activ conf 10
CCc1c(C)nc(N)nc1N1N=C1SCCOc1ccccc1	none
Cn1ncnc2c(=O)n(C)c(=O)nc1-2	MsrA act 14 (no result: MsrA inh, DSG3 Ab inh, rCAG RNA binder) | MsrA activ conf 12
O=S1(=O)N(CCN2CC=C(c3c[nH]c4cc(F)ccc34)CC2)c2cccc3c2N1CCC3	MsrA act 7.8 (no result: DSG3 Ab inh) | MsrA activ conf inactive
O=P(C(c1ccc2c(c1)OCO2)N1CCOCC1)(N1CCOCC1)N1CCOCC1 (stereo unspecified)	MsrA act 13 | MsrA activ conf inactive
COC1C(OC(=O)c2ccc(C)[nH]2)C(O)C(Oc2ccc3c(O)c(NC(=O)c4ccc(O)c(CC=C(C)C)c4)c(=O)oc3c2Cl)OC1(C)C (stereo unspecified)	rCAG RNA binder 77, NadD inh 31 | NadD conf 50 | rCAG binder conf 89 | DNA CAG counter 70
COc1cc(/C=C2\C(=O)NC(=O)N(c3ccccc3)C2=O)cc(OC)c1OC	none
O=C1NCN(c2ccccc2)C12CCN(C(c1cccc3ccccc13)c1nnnn1Cc1ccccc1)CC2 (stereo unspecified)	NadD inh 32 (no result: DSG3 Ab inh, DAGLB inhibitor) | NadD conf inactive
Cc1cc(N2CCNC[C@@H]2C)ccc1N1CCN[C@H](C)C1	none (no result: DSG3 Ab inh, NadD inh, MsrA act, DAGLB inhibitor)
CCCN1CCC[C@H](c2cccc(O)c2)C1	none
Cc1cc(OCC(=O)NCc2ccc(S(N)(=O)=O)cc2)c2c3c(c(=O)oc2c1)CCC3	none
O=c1[nH]c2ccccc2n1C1CCN(C(c2ccccc2)c2nnnn2-c2ccc3c(c2)OCCO3)CC1 (stereo unspecified)	NadD inh 31 (no result: DSG3 Ab inh, DAGLB inhibitor) | NadD conf inactive
CNC(=S)N1CCn2cccc2C1c1cccnc1 (stereo unspecified)	MsrA act 20 | MsrA activ conf inactive
C/C=C(\C)C(=O)N[C@@H](c1ccccc1)[C@@H](O)C(=O)O[C@H]1C[C@@]2(O)[C@@H](OC(=O)c3ccccc3)C3[C@](C)(C(=O)[C@H](OC(C)=O)C(=C1C)C2(C)C)[C@H](O)C[C@H]1OC[C@@]31OC(C)=O (stereo partly specified)	MsrA act 10 | MsrA activ conf inactive
O=C1NCN(c2ccccc2)C12CCN(C(c1ccccc1)c1nnnn1-c1ccc3c(c1)OCCO3)CC2 (stereo unspecified)	none (no result: DSG3 Ab inh, DAGLB inhibitor)
Cc1ccc2c(c1Cl)NC(C(=O)O)C1CC(Sc3ccccc3[N+](=O)[O-])C(Cl)C21 (stereo unspecified)	DSG3 Ab inh 41, NadD inh 36 (no result: MsrA inh, rCAG RNA binder) | NadD conf inactive
C[C@H](NC(=O)OCc1ccccc1)[P+](=O)O	none (no result: MsrA inh, DSG3 Ab inh, NadD inh, MsrA act, DAGLB inhibitor)
COc1ccc(C2=CC(c3ccc(OC)c(OC)c3)c3c(c4ccccc4oc3=O)O2)cc1OC (stereo unspecified)	none
COC(=O)C1=C(c2ccc(F)cc2OCc2ccccc2)C[C@@H]2CC[C@H]1N2C(=O)NCC1CC1	MsrA act 8.4 | MsrA activ conf inactive
